Many of the other results were omitted from the sample, so hits are more common in it than they were.
Tgondii IFNg – T. gondii growth inhibition under IFN-gamma. Toxoplasma gondii growth in IFN-gamma-treated host cells; hits give low values. activity change, negative = inhibition, % (no concentration beside the values). actives 3.8% (n = 69,000). AID 1259416; in the data active = activity change below about -70%, passing the limit was not always enough;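 also: host cells are HeLa cells infected with Toxoplasma gondii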
The depositor's hits bear a star; i = inactive; ! = not active in a repeat.

SMILES	Tgondii IFNg
O=S(=O)(Nc1ccc(C2=NCCO2)cc1)c1ccc(Cl)cc1	-18
O=C(NCCN1CCN(c2ccccc2)CC1)c1cccc(Br)c1	6
C[C@H]1CN([C@@H](C)CO)S(=O)(=O)c2ccc(C#CC3(O)CCCC3)cc2O[C@H]1CN(C)C(=O)Nc1cccc(F)c1	-62
CC(C)NC(=O)N1CC[C@H]2[C@@H]1c1cc(C#Cc3ccccc3)ccc1N(C)[C@H]2CO	14
CO[C@H]1CN(Cc2cccc(C#N)c2)[C@H]2COC[C@@H]12	74
O=C(c1ccccc1)n1nccc1-c1cc(-c2ccccc2)no1	213
CCOc1ccc(-c2nc3c(s2)CN(S(=O)(=O)c2cccc(Cl)c2C)CC3)cc1	-65
CN(Cc1ccccn1)C(=O)C1=NOC2(CCN(S(=O)(=O)c3ccc(F)cc3)C2)C1 (stereo not drawn)	-80*
CCN1C(=O)CCc2cc(NC(=O)c3cncc(Br)c3)ccc21	81
CN(C)CC1(O)CCN(C(=O)c2ccc(Cn3ccnc3)o2)C1 (stereo not drawn)	-47
CCOC(=O)c1ccc(Nc2nc3nonc3nc2NCc2ccco2)cc1	-102*
Cn1c(CNC(=O)C2CCC2)nc2c1CN(C(=O)Cc1ccc(Cl)cc1)CC2	-49
CCOC(=O)C(C)NC(=O)c1nc(-c2ccc(C)cc2)n2c1CCCCC2 (stereo not drawn)	-106*
CO[C@@H](CN(C)CC1CCOCC1)[C@H](C)CN(C(=O)Nc1ccc(F)cc1)[C@H](C)CO	51
O=C(Nc1cnn(C23CC4CC(CC(C4)C2)C3)c1)C1CC(c2c(F)cccc2Cl)=NO1 (stereo not drawn)	-84*
COCCN1C(=O)CCc2cc(NS(=O)(=O)c3ccccc3)ccc21	-27
Cc1ccc(-c2nc(C)c(CCNS(=O)(=O)c3ccc(Cl)cc3)s2)cc1	i
Cc1cc(C)cc(NC(=O)CC(=O)NCc2ccccc2)c1	-86*
O=C(COc1ccc(F)cc1)N1CCC2(CC1)Nc1ccc(Cl)cc1-n1cccc12	-115*
O=C(N1CCN(c2nc3ccccc3s2)CC1)N1c2ccccc2Sc2ccccc21	-18
COc1ccc(-c2c(C#N)c(N)nc3c2CCc2ccccc2-3)cc1OC	-86*
Cn1cccc1C(=O)Nc1ccc2c(c1)CCC(=O)N2	49
Cc1cccc(/C=N/Nc2cc(N3CCOCC3)nc(OCCc3ccccn3)n2)c1	-74*
O=C(c1ccco1)N1CCc2cc(-c3cn4c(n3)CCCC4)ccc21	84
Cc1nc(COC[C@@H]2CCC3C(CCN3S(C)(=O)=O)O2)cs1 (stereo partly drawn)	6
SMILES	Tgondii IFNg
CCOC(=O)Cc1csc(NC(=O)CCCOc2ccc(Cl)cc2)n1	-10
CCOC(=O)c1c(NC(=O)CSc2nc(C)cc(C)n2)sc(C(C)=O)c1C	-24
COc1ccc2c3c(n(C)c2c1)[C@H](CO)N(CC1CCCC1)CC31CN(C(=O)Nc2ccccc2)C1	-17
COc1ccc2c3c([nH]c2c1)[C@H](CO)N(C(C)=O)CC31CCN(S(=O)(=O)c2ccccc2)CC1	95
O=C1NCCNC12CCN(S(=O)(=O)c1ccccc1C(F)(F)F)CC2	3
C[C@H](CO)N1C[C@H](C)[C@H](CN(C)S(=O)(=O)c2cccc(F)c2)Oc2ncc(C#CC3(O)CCCC3)cc2C1=O	60
COCC(=O)N1CC2(C1)CN(S(C)(=O)=O)[C@@H](CO)c1c2c2ccc(OC)cc2n1C	61
CCS(=O)(=O)N1CCC2(CC1)OC(=O)C(C)=C2C(=O)NCCCc1ccccc1	15
Cc1ccc(CNC(=O)Cn2c(=O)cc(C(=O)N3CCOCC3)c3ccccc32)cc1	7
CCN1c2cc(C)ccc2-n2cccc2C12CCN(C(=O)NCC(=O)OC)CC2	67
c1ccc(Oc2nc(NCc3ccco3)nc(NCc3ccco3)n2)cc1	-18
O=C(O)C1CC(=O)N(Cc2csc(-c3ccccc3)n2)C1 (stereo not drawn)	0
Cc1nnc2n1CC(c1cccc(C(=O)Nc3ncc(Cc4ccccc4F)s3)c1)CC2 (stereo not drawn)	-48
CS(=O)(=O)N1CCOC(CNCC(=O)NCc2ccccc2F)C1 (stereo not drawn)	8
C#CC1(OCC(O)CN2CCN(c3cccc(C(F)(F)F)c3)CC2)CCCCC1 (stereo not drawn)	-80*
Cc1ccccc1-n1nc(C)c(CN(C)Cc2n[nH]c3c2CCCC3)c1C	-78*
COc1ccc(CN2COc3ccc(Cl)cc3C2)cc1	-89*
COc1ccc(-c2nc(Cn3nnc(-c4nc(-c5cc(OC)cc(OC)c5)no4)c3C)c(C)o2)cc1	7
OCCN1CCN(CCCN2c3ccccc3Sc3ccc(Cl)cc32)CC1	-100*!
Cc1c(CN(C)Cc2ccc(C#CC(C)(C)O)s2)cnn1C	3
Cc1cc(C(=O)N2CC[C@H]3[C@@H]2CCN3c2nncs2)c(C)o1	-5
O=C(Nc1cccc2ccccc12)OC1CCS(=O)(=O)C1 (stereo not drawn)	28
CC(C)(C)C(=O)N1CCc2nc(-c3ccncc3)nc(Nc3nc4ccccc4s3)c2C1	-28
CCOCC(=O)N1CC[C@]2(CCC[C@@H](CNc3ccccn3)O2)C1	8
CN1CC(=O)N2CCN(C(=O)c3ccc(C#CC(C)(C)O)cc3)CC2C1=O (stereo not drawn)	-1
SMILES	Tgondii IFNg
O=S(=O)(c1ccccc1)N1CCCCN2[C@H](CO)[C@H](c3ccc(C#CC4CCCC4)cc3)[C@@H]2C1	-1
COCCn1cc2c(n1)C(CNC(=O)CS(C)(=O)=O)OCC2 (stereo not drawn)	-50
C=CC(=O)Nc1cccc(Oc2nc(Nc3ccc(N4CCN(C)CC4)cc3)ncc2Cl)c1	-57
Cc1ccc(-c2nnc(-c3nc(NCCc4ccco4)c4ccccc4n3)o2)cc1	362
CCC(C)NCCOCCOc1ccc(Cl)c2ccccc12 (stereo not drawn)	-94*
C/C=C/c1ccc2c(c1)O[C@H](CN(C)C(=O)Nc1ccc(OC)cc1)[C@H](C)CN([C@@H](C)CO)S2(=O)=O	i
Cc1noc(C)c1NC(=O)Nc1ccc2c(c1)C(=O)N([C@@H](C)CO)C[C@H](C)[C@H](CN(C)S(=O)(=O)c1cccs1)OCCCC[C@@H](C)O2	328
COC(=O)C(CCSC)N1Cc2ncccc2C1=O (stereo not drawn)	3
OC(CSc1nc2ccccc2s1)Cn1c2ccccc2c2ccccc21 (stereo not drawn)	-75*
O=C(NCCc1csc(-c2ccccc2)n1)c1cccs1	246
Cc1ccsc1S(=O)(=O)N1CCC(Cc2cccc(C(N)=O)c2)C1 (stereo not drawn)	11
CN1[C@H]2CC[C@@H]1CN(C(=O)c1ccc(-n3cnnc3)cc1)CC2	3
O=c1c2c3c(sc2[nH]c(=S)n1-c1ccccc1)CN(Cc1ccccc1)CC3	-56
Cc1c(-c2nccn2Cc2cn3ccccc3n2)c(=O)n(-c2ccccc2)n1C	-42
C[C@@H]1CCCCO[C@H](CN(C)Cc2ccncc2)[C@H](C)CN([C@H](C)CO)C(=O)c2cc(NS(=O)(=O)c3ccc(Cl)cc3)ccc2O1	-103*
Cc1oc(-c2ccc(NC(=O)c3cc(F)ccc3Cl)cc2)nc1Cn1cccn1	-92*
O=C1NC(=O)/C(=C\c2cccc(C(F)(F)F)c2)S1	25
CN1CCN(C(=O)C[C@H]2CC[C@@H]3[C@H](COc4ccc(NC(=O)c5cccs5)cc4C(=O)N3C)O2)CC1	-5
COc1ccc(C(=O)N2CCc3c([nH]c4ccccc34)C2c2ccc(SC)cc2)cc1 (stereo not drawn)	-105*
CC(C)n1cnnc1CN(C)c1cc(N2CCOCC2)nc(N)n1	2

High-throughput results: PubChem BioAssay, Broad Institute
